TSHR antag: Antagonists of the Thyroid Stimulating Hormone Receptor: HTS campaign. Thyrotropin receptor (Homo sapiens), P16473. TSHR-expressing cells, TSH-stimulated cAMP HTRF, 2 h; stronger effect = lower value. activity change, negative = inhibition, % at 11.5 µM. hit rate 0.2% among 330,000. AID 504810, 2011;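 active = activity change below a set negative limit, meaning inhibition stronger than a set level, cut at about -70% in these data; inconclusive = activity change between two set negative limits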; also: % is scaled to controls: 0 for no effect and ±100 for the full control effect
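Inhibition of cAMP made by TSHR-expressing cells under TSH stimulation (4nM final, EC80; 2 h, 37 deg C) is quantified with a one-step lysis HTRF kit, anti-cAMP cryptate versus cAMP-d2.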
Vif-APOBEC3G blk: qHTS for Inhibitors of Vif-A3G Interactions: qHTS; DNA dC->dU-editing enzyme APOBEC-3G (Homo sapiens), Q9HC16; HeLa A3G-eYFP + Vif (tagged APOBEC3G with the HIV-1 protein that degrades it), YFP fluorescence, overnight; Potency, µM (titrated, usually from 46.1 µM), inactives show at the top dose activity, negative = active, actives largely listed as inhibitors; hit rate 0.076% among 410,000; AID 602310, 2012; also: potency is read from the fitted curve at half-maximal effect; % is scaled to controls: 0 for no effect and ±100 for the full control effect; nearly all actives have a fitted effect of over 60% in size
Target sequence (Q9HC16 whole entry, looked up): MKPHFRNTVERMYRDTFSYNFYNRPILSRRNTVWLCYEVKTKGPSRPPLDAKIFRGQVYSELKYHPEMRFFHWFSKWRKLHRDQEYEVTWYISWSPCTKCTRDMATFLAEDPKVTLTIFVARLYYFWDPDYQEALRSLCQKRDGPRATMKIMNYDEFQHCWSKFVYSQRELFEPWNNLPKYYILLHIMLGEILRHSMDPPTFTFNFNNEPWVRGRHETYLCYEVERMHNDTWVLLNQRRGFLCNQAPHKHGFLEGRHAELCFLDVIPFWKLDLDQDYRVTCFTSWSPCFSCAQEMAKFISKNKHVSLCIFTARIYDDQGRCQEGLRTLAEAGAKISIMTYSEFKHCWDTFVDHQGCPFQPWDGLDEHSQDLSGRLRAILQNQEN
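Read-out is eYFP fluorescence (Ex 488/Em 500-530) from Vif-expressing HeLa A3G-eYFP cells; more signal means A3G escaped Vif-mediated degradation. Cells plated overnight, compound pinned in, incubated overnight at 37 deg C.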
PLK1 PBD block: qHTS for Inhibitors of PLK1-PDB (polo-like kinase 1 - polo-box domain): Primary Screen | Serine/threonine-protein kinase PLK1 (Homo sapiens), P53350 | Plk1 PBD binding of FITC phosphopeptide, fluorescence polarization | Potency, µM, inactives show max response, negative = inhibition, actives largely listed as inhibitors | hit rate 2.8% among 360,000; also: potency is read from the fitted curve at half-maximal effect; series mostly up to about 57 µM; % is scaled to controls: 0 for no effect and ±100 for the full control effect; nearly all actives have a fitted effect of over 65% in size
VDR inhibitor: Inhibitors of the vitamin D receptor (VDR): qHTS; VDR-SRC2-3 peptide fluorescence polarization, 2 h; hit rate 0.93% among 400,000; Potency, µM, for the others: max response, negative = inhibition, usual class: inhibitors; Vitamin D3 receptor (Homo sapiens), P11473; also: potency is read from the fitted curve at half-maximal effect; % is scaled to controls: 0 for no effect and ±100 for the full control effect
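Two reagent solutions held at 4 deg C in the dark were dispensed, compounds pinned at 23 nl, and the mixture incubated 2 h at room temperature. Read-out: fluorescence polarization of VDR–SRC2-3 peptide binding.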
Vif-A3F inh: qHTS for Inhibitors of Vif-A3F Interactions: qHTS; HeLa A3F-eYFP + Vif (tagged APOBEC3F with the HIV-1 protein that degrades it), YFP fluorescence increase; Potency, µM (top dose mostly 46.1 µM), without a hit: top-dose activity, negative = active; hit rate 0.2% among 390,000; AID 602313, 2012; also: potency is read from the fitted curve at half-maximal effect; % of control where 0% means no effect; nearly all actives have a fitted effect of over 65% in size
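HeLa cells stably expressing Vif plus C-terminally eYFP-tagged A3F were seeded, incubated overnight at 37 deg C, dosed with compound, incubated overnight again at 37 deg C. Yellow fluorescence (Ex 488/Em 500-530) reported blocked Vif-mediated A3F-eYFP degradation.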
* marks the source's active call; other numbers are inactive results; u = inconclusive; x = no result given. Compounds with a hit are over-represented: about 3.1% of the library has one in this group of screens. Unless noted, calls follow the shape of the dose curve; as a rule, active = well fitted curve in the direction sought with a large enough effect; inconclusive = small, poorly fitted or top-dose-only effect, or another doubt; inactive = no such curve, though single readings can be large; an effect the other way counts as inactive or inconclusive.

SMILES	TSHR antag	Vif-APOBEC3G blk	PLK1 PBD block	VDR inhibitor	Vif-A3F inh
O=S(=O)(c1ccc(OC(F)(F)F)cc1)N1CCN(c2nc(-c3ccccc3)nc3ccccc23)CC1	x	0%	x	-17%	x
Cc1cccc(/N=C2/NC(=O)C(Cc3ccccc3)S2)n1 (configuration not stated)	-5	0%	30µM*	u	1%
Cc1ccc(-c2csc(NC(=O)c3ccccc3Cl)c2C(=O)O)cc1	-16	1%	-25%	18%	0%
COc1cccc(-c2cc(C(F)(F)F)c(C#N)c(=O)[nH]2)c1	-3	-1%	24µM*	71µM*	2%
CC1=C(C)/C(=N/OC(=O)c2cccc([N+](=O)[O-])c2)C=CC1=O	20	-2%	4.2µM*	7%	-5%
CCN(CC)S(=O)(=O)c1ccc(C(=O)Nc2ccc(Cc3ccncc3)cc2)cc1	-30	6%	-18%	3%	8%
COC(=O)c1c(NC(=O)CN(C)CC(=O)Nc2ccc(C)cc2)sc2c1CCC(C)C2 (configuration not stated)	-5	2%	4%	-3%	4%
COc1ccccc1NS(=O)(=O)c1cccc(NC(=O)c2ccc3ccccc3n2)c1	u	-5%	1%	4%	-24%
NCc1ccccc1Sc1ccccc1CO	x	x	x	-3%	x
C=C[C@@H]1c2cc(C)ccc2N(S(=O)(=O)c2ccc(C)cc2)[C@H](c2ccc(C(=O)OC)cc2)C1(C#N)C#N	x	0%	x	x	x
CCN(CC(=O)Nc1c(F)cccc1F)C(=O)Cc1ccc2c(c1)CCC2	1	-1%	17µM*	6%	-1%
COc1ccc(CNC(=O)Cn2c(=O)oc3cc(S(=O)(=O)NCc4ccccc4)ccc32)cc1	x	4%	x	12%	0%
Cc1ccc(NC(=O)CCC(=O)NNS(=O)(=O)c2ccccc2)c(C)c1	-7	-7%	6.7µM*	-11%	-2%
O=C(NN(C(=O)C1CC1)c1nc2ccccc2s1)C1CC1	15	7%	27µM*	-17%	-11%
COc1ccc(-n2sc3c(c2=S)-c2cc(OC)ccc2NC3(C)C)cc1	7	0%	24µM*	2%	2%
CCCOc1ccc(-c2nc(=S)[nH][nH]2)cc1	-20	-6%	u	89µM*	0%
CN(C(=O)CSc1n[nH]c(=O)[nH]c1=O)c1ccccc1	x	2%	-5%	-11%	-12%
C[n+]1cc(C(=O)N2CCCCC2)ccc1/C=C/c1c[nH]c2ccccc12	-20	11µM*	92%	29%	u
COc1ccc2oc(=O)c(-c3nc4ccccc4o3)cc2c1	-15	u	-1%	9%	13µM*
COc1ccccc1NC(=O)c1c(C)oc2c1CCCC2	-23	2%	-1%	8%	8%
O=C(COc1c(Cl)cccc1Cl)NN1C(=O)CSC1=S	12	0%	19µM*	-10%	2%
CNC(=O)C1(C(F)(F)F)CC(CCCO)CCCO1 (configuration not stated)	x	2%	x	-14%	x
Cc1ccc(NC(=O)Cn2c(=O)n(-c3ccc(CC(=O)NCC4CCCO4)cc3)c(=O)c3ccccc32)cc1 (configuration not stated)	x	-3%	x	-4%	-2%
CCN1C(=O)C(=O)c2cc(C)ccc21	-5	0%	-10%	-3%	0%
CC(C)COc1cccc(-c2cc(C(=O)Nc3ccon3)c3ccccc3n2)c1	-119*	-8%	-2%	-8%	1%
SMILES	TSHR antag	Vif-APOBEC3G blk	PLK1 PBD block	VDR inhibitor	Vif-A3F inh
CC(=O)Nc1ccc(S(=O)(=O)NNC(=O)c2ccc([N+](=O)[O-])cc2)cc1	2	-2%	-2%	3%	-3%
c1ccc(CN(Cc2ccco2)C(c2ccncc2)c2nnnn2C2CCCC2)cc1 (configuration not stated)	-12	0%	u	28µM*	-6%
O=C(CCN1C(=O)c2ccccc2C1=O)Oc1ccc2ccccc2c1	-8	-4%	-11%	7%	2%
COc1cc(/C=C/C(=O)Nc2cc(C(F)(F)F)ccc2Cl)cc(OC)c1OC	-4	2%	27µM*	-4%	5%
O=C1C(=Cc2cn(-c3ccccc3)nc2-c2ccc(OCc3ccccc3F)cc2)SC(=S)N1CCS(=O)(=O)O	x	-7%	9.5µM*	x	x
COC(=O)c1c(NC(=O)/C=C/C(=O)O)sc(C)c1-c1ccc(C(C)C)cc1	-24	-11%	38µM*	25µM*	11%
COCCNC(=S)N/N=C(\C)c1ccc(OC(F)F)cc1	0	-1%	-7%	-7%	25µM*
CCNc1ncc2nc(-c3cc(F)cc(F)c3)c(=O)n(C3CC3)c2n1	x	x	x	-7%	x
CCCc1nc2c(s1)CCc1onc(-c3ccc(Br)cc3)c1-2	x	-6%	15µM*	u	-5%
COc1ccc(C(C[N+](=O)[O-])c2c(C)[nH]n(-c3ccccc3)c2=O)cc1 (configuration not stated)	6	u	24µM*	u	2%
COC(=O)N[C@@H](CCc1ccccc1)/C(C(=O)OC)=C(\C)NCc1ccccc1	x	x	x	-4%	x
COCc1cc(C)nc2sc(C(=O)Nc3ccc(OC(F)(F)F)cc3)c(N)c12	x	1%	x	-15%	-5%
O=S(=O)(Nc1ccc(O)c2ccccc12)c1ccc(F)cc1	x	-8%	27µM*	u	-9%
Cc1ccc(N=Cc2nc(-c3ccco3)oc2O)cc1	-8	-4%	-2%	21%	2%
COC(=O)c1ccc(NC(=O)c2nn(C)c3c2CS(=O)(=O)c2ccccc2-3)cc1	x	-3%	x	5%	-14%
O=C(N/N=C\c1ccc(Cl)s1)c1ccc(Cn2cccn2)o1	2	0%	27µM*	71µM*	4%
CC1=CC2C(=O)c3cccc(O)c3C(=O)C2C(O)=C1 (configuration not stated)	x	x	x	25µM*	x
O=C(c1cc(COc2c(F)cccc2F)on1)N1CCN(C2CCCCC2)CC1	-11	0%	24µM*	-4%	1%
O=C(Cc1ccc(OCCCCc2ccccc2)cc1)NO	x	7%	x	x	x
Cc1ccc([C@@H]2CC=C(C(=O)O)[C@H](c3ccc(F)cc3)N2S(=O)(=O)c2ccc(C)cc2)cc1	-1	0%	-20%	-22%	3%
CCCCOc1ccc(Cc2n[nH]c(=S)n2N)cc1	10	2%	3.8µM*	50µM*	13%
O=C(Nc1nccs1)C1CCN(S(=O)(=O)c2cccnc2)CC1	13	-5%	2%	-1%	-3%
O=C(Nc1c(O)c2ccccc2oc1=O)c1cccc(F)c1	x	-5%	x	u	-17%
CC(C)CCn1c(SCc2ccc(Cl)cc2)nc2c1c(=O)[nH]c(=O)n2C	-5	0%	27µM*	u	-5%
CC(=O)Nc1ccc(NC(=S)Nc2ccccc2)cc1	6	2%	-11%	5%	3%
c1ccc(CNc2ccnc(-c3cccnc3)n2)cc1	x	x	x	40µM*	x

Source: PubChem
